Measured values published in the supplement of paper PMC7156485.
A number with no mark means an inactive call.

Each molecule was assayed on HCC1569 (assay: H1.0 immunofluorescence intensity relative to DMSO (% of DMSO); higher = stronger H1.0 induction, active = 140 or more). Details: concentration: 10 µM; 24 h.
Procedure, shortened: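 After 24 h at 37 °C with compounds at 10 µM, in triplicate, HCC1569 and TDF cells were fixed with 3.7% formaldehyde. Immunostaining used a rabbit anti-H1.0 antibody and an AlexaFluor 647 secondary, with DAPI, and six fields per well were imaged at ×10. H1.0 nuclear intensity or cell number is presented as percent of the plate control, from the median of replicates, with HCC1569 values smoothed for positional effects.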
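Also: TDF is a line of transformed human dermal fibroblasts of mesenchymal origin.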

Compound	H1.0 immunofluorescence intensity
CC=C1C2C=C(C)CC1(N)c1ccc(=O)[nH]c1C2 (single isomer, unassigned; (-)) [(-)-Huperazine]	84.1
CN1CCC(c2c(O)cc(O)c3c(=O)cc(-c4ccccc4Cl)oc23)C(O)C1 (stereo unspecified) [Alvocidib]	111
COC1(NC(=O)CSCC#N)C(=O)N2C(C(=O)[O-])=C(CSc3nnnn3C)CSC21.[Na+] (stereo unspecified) [Cefmetazole sodium]	89.6
Cl.Cl.Cl.NCCC1CCCC(CCN)N1 (stereo unspecified) [MDL 26,630 trihydrochloride]	85.3
CC12CCC3c4ccc(O)cc4CCC3C1CCC2=O (stereo unspecified) [Estrone]	101
COc1cc2c(cc1OC)-c1cc(=Nc3c(C)cc(C)cc3C)n(C)c(=O)n1CC2.Cl [Trequinsin.HCl]	118
Cn1cc(C2=C(c3cn(CCCSC(=N)N)c4ccccc34)C(=O)NC2=O)c2ccccc21	238 (active)
O=C(O)C1=CC(=NNc2ccc(S(=O)(=O)Nc3ccccn3)cc2)C=CC1=O [Sulfasalazine]	88.7
C#CCNCc1cc2cc(OCc3ccccc3)ccc2[nH]1 [N-((5-(benzyloxy)-1H-indol-2-yl)methyl)prop-2-yn-1-amine]	136
O=C(COc1ccc(Cl)cc1)NC1CCC(NC(=O)COc2ccc(Cl)cc2)CC1 (stereo unspecified)	92.9
O=C(O)C=CC(=O)O.c1cnc(N2CCN(Cc3ccc4c(c3)OCO4)CC2)nc1 [Piribedil maleate]	79.7
